Reference: PubChem BioAssay AID1621 (Southern Research Specialized Biocontainment Screening …, 2009)
The whole screen tested about 290,000 compounds, of which about 60 (0.02%) were called active. Inconclusive results (about 1%) are left out. How the calls were made is not given here. The list is a sample of the results. Entries with a potency or affinity are not part of this list.

assay: inhibition of WNV-induced cytopathic effect – cell-based, CPE readout (AID 1621); settings: West Nile virus-infected cells, at 10 µM, stronger effect = higher value

CPE inhibition, inactive:
Cc1ccc2nc(-c3ccc(NC(=O)CCN4C(=O)c5ccccc5C4=O)cc3)sc2c1 -0.32%
O=C(COc1ccc([N+](=O)[O-])cc1)N(Cc1ccccc1)Cc1ccccc1 -0.78%
COC(=O)c1c(NC(=O)C(C)(C)C)sc2c1C(C(=O)OC)CC2 (configuration not stated) -0.06%
COC(=O)c1c(NC(=O)C(C)C)sc2c1C(C(=O)OC)CC2 (configuration not stated) 1.21%
CC1=C(C(=O)N2CCCC(CCC(=O)NCc3ccccc3F)C2)OCCO1 (configuration not stated) -0.63%
COc1ccc(C2c3ccc4ccccc4c3Oc3ncn(CCCO)c(=N)c32)cc1 (configuration not stated) -1.98%
N=c1c2c(ncn1CCN1CCOCC1)Oc1ccc3ccccc3c1C2c1ccccc1 (configuration not stated) 2.66%
COc1ccc(C2c3ccc4ccccc4c3Oc3ncn(CCN4CCOCC4)c(=N)c32)cc1 (configuration not stated) -0.91%
COc1ccc(C2c3c(ncn(CCCN4CCOCC4)c3=N)Oc3ccc4ccccc4c32)cc1OC (configuration not stated) -1.6%
COc1ccc(C2c3c(ncn(CCN4CCOCC4)c3=N)Oc3ccc4ccccc4c32)cc1OC (configuration not stated) -1.66%
COc1ccc(C2c3ccc4ccccc4c3Oc3ncn(CCO)c(=N)c32)cc1OC (configuration not stated) 57.3%
Cc1nc2nc(CCc3ccccc3)nn2c(C)c1Cl 0.45%
CN(Cc1ccon1)C(=O)CCc1nnc(Cc2ccc(-c3ccccc3)cc2)o1 -0.95%
Cc1cccc(-n2c(C)cc(C)c(C#N)c2=O)c1 0.53%
O=C(NNc1ccccc1[N+](=O)[O-])Nc1ccc(F)cc1F -0.58%
O=C(CCc1nc2ccccc2s1)OCc1ccccc1F -0.14%
O=c1c2c(-c3cccc([N+](=O)[O-])c3)ccnc2[nH]n1-c1ccccc1 0%
COCCn1c(N)c(N(Cc2ccccc2)C(=O)Cc2c(Cl)cccc2Cl)c(=O)[nH]c1=O -0.15%
COc1cccc(-n2c(SCC(=O)Nc3ccc4c(c3)CCC4)nc3ccccc3c2=O)c1 2.86%
O=C(CSc1nc2ccccc2c(=O)n1-c1ccc(F)cc1)Nc1ccc(C(=O)O)cc1 0.03%
Cc1ccc(-n2c(SCC(=O)Nc3ccc(N4CCOCC4)cc3)nc3ccccc3c2=O)cc1 12.4%
O=C(CSc1nc2ccccc2c(=O)n1-c1ccc(F)cc1)Nc1ccc(N2CCOCC2)cc1 -1.03%
C=CCn1c(SCC(=O)Nc2ccc3c(c2)CCC3)nc2ccccc2c1=O -0.68%
CCCCn1c(SCC(=O)Nc2ccc3c(c2)CCC3)nc2ccccc2c1=O -0.76%
O=C(Nc1ccccc1)C1CC(O)CN1S(=O)(=O)c1ccc([N+](=O)[O-])cc1 (configuration not stated) 0.17%
Cc1ccc(-c2oc3ccccc3c(=O)c2OCC(=O)O)cc1 0.23%
COc1cc(NC(=O)COC(=O)CCc2cc(OC)c(OC)c(OC)c2)cc(OC)c1 1.02%
CCN(CC)CCCNC(=O)c1cc2c(=O)n(CC)c3ccccc3c2s1 1.54%
COCCNC(=O)c1cc2sc3ccccc3c2s1 -0.09%
CCCCN(CC)CCNC(=O)c1cc2c(=O)n(CC)c3ccccc3c2s1 -1.08%
CCN(CC)C(=O)c1cc2sc3ccccc3c2s1 -0.37%
CN(C)CCCNC(=O)c1ccccn1 0.08%
COCCN(CCOC)C(=O)c1cc2sc3ccccc3c2s1 -0.78%
O=C(COc1ccc(S(=O)(=O)N2CCc3ccccc32)cc1Cl)NCc1ccccn1 -0.17%
CCOc1ccc(NC(=O)C(C)O)c(NS(=O)(=O)c2ccc(CCNC(C)=O)cc2)c1 (configuration not stated) -0.27%
O=C(CNS(=O)(=O)c1ccccc1)OCC(=O)c1ccc(Br)cc1 -0.68%
CCOC(=O)C1C(=O)CC(C)(O)C(C(=O)OCC)C1c1ccc(NC(C)=O)cc1 (configuration not stated) 0%
O=C1CSC(c2cn(-c3ccccc3)nc2-c2ccccc2)N1Cc1ccco1 (configuration not stated) -0.03%
O=C(NC1CCS(=O)(=O)C1)c1sc2ccccc2c1Cl (configuration not stated) 1.04%
CCCC1CCC(C(=O)Nn2cnc3ccccc3c2=O)CC1 (configuration not stated) 0.33%
Cc1[nH]c(=O)c(C#N)c(C)c1CCC(=O)NCc1ccc(Cl)cc1 0.96%
Cc1nc(Cl)sc1C(=O)NC(C)c1ccc(Cl)cc1 (configuration not stated) -0.9%
O=C1CN(C(=O)c2ccc(Cl)nc2)c2ccccc2N1 0.17%
CC(C)(C)c1ccc(NC(=O)CSc2nnc(-c3n[nH]c4ccccc34)o2)cc1 0.07%
Cc1cc(C)c2nc(N3CCCC(C(=O)NCCCN4CCOCC4)C3)sc2c1 (configuration not stated) -0.13%
Cc1cc(C)c2nc(N3CCCC(C(=O)NCCN4CCOCC4)C3)sc2c1 (configuration not stated) -0.73%
COC(=O)c1ccccc1NC(=S)N(Cc1ccc2c(c1)OCO2)Cc1cc2cc(C)ccc2[nH]c1=O 0.29%
Cc1[nH]c(C(=O)O)c(C)c1C(=O)OC(C)C 0.13%
CC(C(=O)NC(C)(C)C)N1C(=O)c2cccc3cccc(c23)C1=O (configuration not stated) -0.58%
CN(C)CCNC(=O)c1c(NC(=O)c2ccccc2)sc2c1CCCC2 2.53%
NCCNC(=O)c1c(NC(=O)c2ccccc2)sc2c1CCCC2 -0.62%
CCc1cccc(NC(=O)C2CCCN2S(=O)(=O)c2cccc3cccnc23)c1 (configuration not stated) -0.25%
O=C(NCCCN1CCOCC1)c1cc2c(s1)-c1ccccc1OC2 0.21%
CCCN1CCN(CCCNC(=O)c2cc3c(s2)-c2c(C)cccc2OC3)CC1 -0.21%
CCN1CCN(CCCNC(=O)c2cc3c(s2)-c2ccccc2OC3)CC1 35.2%
Cc1cccc2c1-c1sc(C(=O)NCCCN3CCc4ccccc4C3)cc1CO2 -0.65%
Cc1cccc2c1-c1sc(C(=O)NCCCN3CCC(C)CC3)cc1CO2 1.03%
Cc1cccc2c1-c1sc(C(=O)NCCCN3CCCC(C)C3)cc1CO2 (configuration not stated) -0.27%
O=C(NC1CC1)c1cc2c(s1)-c1ccccc1OC2 1.08%
O=C(NCc1cccs1)c1cc2c(s1)-c1ccccc1OC2 0.12%
CC1(C)SC2c3ccccc3C(=O)N2[C@@H]1C(=O)O (some centres not stated) 1.57%
COc1ccc(C2/C=C\CN(C(=O)OCc3ccccc3)CC(=O)N2Cc2ccc(F)cc2)cc1 (configuration not stated) -0.53%
O=c1c2ccccc2cnn1Cc1cccc(Br)c1 0%
COc1ccc(-c2noc(N3CCCC(C(=O)Nc4cc(F)ccc4F)C3)n2)cc1 (configuration not stated) -0.21%
CCSc1nnc(Nc2ccccc2)s1 0.4%
C/C(=N\NC(=O)c1nn(C)c(C)c1Br)c1ccc(NC(=O)c2ccc(C)s2)cc1 -0.9%
Cc1ccc(S(=O)(=O)NC(C)CCc2ccccc2)cc1 (configuration not stated) -1.02%
COc1cc2ccccc2cc1C(=O)NC(=S)Nc1nnn(C)n1 0.33%
Cc1sc(/C=C2\C(=O)ON=C2c2ccccc2)cc1Br 0.35%
CC(C)NC(=O)c1ccc(-c2ccc(Cl)c(C(F)(F)F)c2)o1 -0.86%
CCOC(=O)C1C(c2cccs2)NC(=O)N(C)C1(O)C(F)(F)F (configuration not stated) -0.41%
COCCNC(=O)c1onc(CSc2cc(C)cc(C)c2)c1C(=O)NCCOC 0.39%
CCCCNC(=O)c1onc(CSc2cc(C)cc(C)c2)c1C(=O)NCCCC -0.6%
O=C(CC(=O)Nc1ccccc1C(=O)O)NNC(=O)Cc1ccccc1 -0.29%
O=C(CCCl)N1CCN(c2nc(-c3ccccc3)cs2)CC1 1.96%
CN(C)C(=O)N1CCN(c2nc(-c3ccccc3)cs2)CC1 -0.36%
CCCNc1c(NC(=O)c2cccs2)c(=O)oc2ccccc12 -0.26%
Cc1ccc(NC(=O)C(C)N2C(=O)c3ccccc3C2=O)cc1C (configuration not stated) 0.2%
CCOC(=O)CN1C(=O)N[C@@H](c2cccc(C(F)(F)F)c2)[C@H](C(C)=O)[C@H]1C -0.43%
CCN(CC)CCC(c1cc(OC)c(OC)c(OC)c1)c1c(OC)cc(OC)c2c(C)cc(=O)oc12 (configuration not stated) -0.13%
CCN(CC)CCC(c1ccc(N(C)C)cc1)c1c(OC)cc(OC)c2c(-c3ccccc3)cc(=O)oc12 (configuration not stated) -0.46%
CONC(=O)Nc1ccccc1[N+](=O)[O-] 0.1%
CCCC(=O)Nc1c(C(=O)OCC)[nH]c2ccccc12 0%
CCOC(=O)c1[nH]c2ccccc2c1NC(=O)C(C)(C)C 0.96%
Cc1ccc(Sc2c(C)nn(C(=O)c3cccc(S(=O)(=O)N4CCOCC4)c3)c2C)cc1 0.04%
O=C(Nc1ccc(S(=O)(=O)Nc2nccs2)cc1)c1ccc(=O)[nH]c1 -0.06%
CCOc1ccc(NC(=O)c2c(NC(=O)CN3CCCC3)sc3c2CCC3)cc1 -0.99%
CN1CCN(CC(=O)Nc2sc3c(c2C(=O)Nc2ccccc2)CCCC3)CC1 1.23%
CCOC(=O)c1c(N)c2cc([N+](=O)[O-])ccc2n1C 0.7%
COCC(C)n1c(SCc2cc(C(=O)OC)c(C)o2)nc2ccccc2c1=O (configuration not stated) -0.56%
CC(=O)c1ccc(N2CCN(c3ccc(S(=O)(=O)NCCCN(C)C)cc3[N+](=O)[O-])CC2)cc1 -2.19%
CC(=O)c1ccc(N2CCN(c3ccc(S(=O)(=O)NCCN(C)C)cc3[N+](=O)[O-])CC2)cc1 -0.21%
